Experimental data reported in PubChem BioAssay (EPA / NIEHS).
“And” between values parts separate entries of the source, which are not always exact repeats. Equal entries are not always repeated. Records with an inconclusive call do not appear. Some structures have more than one record in an assay (separate samples or runs), and their calls can disagree. The source made the active and inactive calls. How the source made its calls, unless noted: active means hit-call score of the fitted dose curve at least 0.9, where 1 is the maximum; inconclusive means response in the unintended direction; inactive means score below 0.9.

Key:
[1] = target: Oxysterols receptor LXR-beta (Homo sapiens) (UniProt P55055); test: ATG_LXRb_TRANS: Attagene TRANS-FACTORIAL HepG2 Assay for human Liver X Receptor beta (LXRb) (AID 2282981); settings: HepG2 Attagene TRANS GAL4-LXRb reporter, mRNA
Sequence of Oxysterols receptor LXR-beta (Homo sapiens) (P55055 whole entry, looked up, the tested form may be a part): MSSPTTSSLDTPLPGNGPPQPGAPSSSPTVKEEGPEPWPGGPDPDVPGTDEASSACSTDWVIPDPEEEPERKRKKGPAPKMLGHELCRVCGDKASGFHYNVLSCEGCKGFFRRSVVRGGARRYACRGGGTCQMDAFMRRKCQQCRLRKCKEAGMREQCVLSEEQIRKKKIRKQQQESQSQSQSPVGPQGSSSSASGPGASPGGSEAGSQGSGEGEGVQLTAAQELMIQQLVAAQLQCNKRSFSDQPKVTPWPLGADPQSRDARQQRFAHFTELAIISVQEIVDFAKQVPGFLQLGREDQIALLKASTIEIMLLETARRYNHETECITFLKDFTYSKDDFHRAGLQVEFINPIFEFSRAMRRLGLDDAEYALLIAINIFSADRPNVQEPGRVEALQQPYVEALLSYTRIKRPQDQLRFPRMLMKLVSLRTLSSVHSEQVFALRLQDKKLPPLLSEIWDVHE
Procedure, shortened: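 Liver-derived HepG2 cells transfected with Gal4-responsive reporters were dosed for 24 h. Activation was scored as rise in reporter mRNA, by RT-PCR and capillary electrophoresis, above DMSO baseline.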

[2] = target: Hepatocyte nuclear factor 4-alpha (Homo sapiens) (UniProt P41235); test: ATG_HNF4a_TRANS: Attagene TRANS-FACTORIAL HepG2 Assay for human Hepatocyte Nuclear Factor 4 alpha (HNF4a) (AID 2282982); settings: HepG2 HNF4a transactivation reporter, mRNA readout
Sequence of Hepatocyte nuclear factor 4-alpha (Homo sapiens) (P41235 whole entry, looked up, the tested form may be a part): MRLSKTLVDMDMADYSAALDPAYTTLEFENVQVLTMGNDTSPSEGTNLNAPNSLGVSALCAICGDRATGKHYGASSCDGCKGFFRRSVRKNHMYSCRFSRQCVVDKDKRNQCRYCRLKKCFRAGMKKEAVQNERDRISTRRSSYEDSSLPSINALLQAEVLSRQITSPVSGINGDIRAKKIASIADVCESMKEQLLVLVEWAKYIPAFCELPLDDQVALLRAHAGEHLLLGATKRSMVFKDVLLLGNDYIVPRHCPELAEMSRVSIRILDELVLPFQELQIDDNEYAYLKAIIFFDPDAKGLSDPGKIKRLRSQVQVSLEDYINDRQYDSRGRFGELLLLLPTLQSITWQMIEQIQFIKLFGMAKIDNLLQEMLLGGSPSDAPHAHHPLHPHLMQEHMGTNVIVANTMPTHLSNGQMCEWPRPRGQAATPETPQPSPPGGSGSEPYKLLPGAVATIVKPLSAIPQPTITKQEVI
Procedure, shortened: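 Using HepG2 liver cells transfected with GAL4-UAS reporter units, chemical-induced mRNA increases were assessed after 24 hours. Fluorescent RT-PCR fragments were separated by capillary electrophoresis and compared with DMSO negative controls.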

[3] = ATG_M_06_TRANS: Attagene TRANS-FACTORIAL HepG2 Assay for M06 Transcription Factor (Internal Marker) (AID 2282983); settings: HepG2 Attagene TRANS M06 internal marker reporter
Procedure, shortened: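 Background-control reporter readout: after 24 h chemical exposure of transiently transfected HepG2 (GAL4-UAS reporter units), mRNA quantified by RT-PCR with fluorescent labeling and capillary electrophoresis. Gain-of-signal fitting against DMSO baseline.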

[4] = ATG_M_32_TRANS: Attagene TRANS-FACTORIAL HepG2 Assay for M32 Transcription Factor (Internal Marker) (AID 2282984); settings: HepG2 Attagene TRANS M32 internal marker reporter;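 further: transcript level of a background control reporter unit measured by RT-PCR and capillary electrophoresis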
Procedure, shortened: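 Fluorescence-detected mRNA induction, HepG2 liver cells, 24 h after dosing. Multiple GAL4-UAS reporter units introduced by transient transfection; background-control endpoint analysed for gain of signal against DMSO.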

[5] = target: Nuclear receptor subfamily 4 group A member 2 (Homo sapiens) (UniProt P43354); test: ATG_NURR1_TRANS: Attagene TRANS-FACTORIAL HepG2 Assay for human Nuclear Receptor Related Protein 1 (NURR1) (AID 2282985); settings: HepG2 Attagene TRANS reporter, mRNA readout
Sequence of Nuclear receptor subfamily 4 group A member 2 (Homo sapiens) (P43354 whole entry, looked up, the tested form may be a part): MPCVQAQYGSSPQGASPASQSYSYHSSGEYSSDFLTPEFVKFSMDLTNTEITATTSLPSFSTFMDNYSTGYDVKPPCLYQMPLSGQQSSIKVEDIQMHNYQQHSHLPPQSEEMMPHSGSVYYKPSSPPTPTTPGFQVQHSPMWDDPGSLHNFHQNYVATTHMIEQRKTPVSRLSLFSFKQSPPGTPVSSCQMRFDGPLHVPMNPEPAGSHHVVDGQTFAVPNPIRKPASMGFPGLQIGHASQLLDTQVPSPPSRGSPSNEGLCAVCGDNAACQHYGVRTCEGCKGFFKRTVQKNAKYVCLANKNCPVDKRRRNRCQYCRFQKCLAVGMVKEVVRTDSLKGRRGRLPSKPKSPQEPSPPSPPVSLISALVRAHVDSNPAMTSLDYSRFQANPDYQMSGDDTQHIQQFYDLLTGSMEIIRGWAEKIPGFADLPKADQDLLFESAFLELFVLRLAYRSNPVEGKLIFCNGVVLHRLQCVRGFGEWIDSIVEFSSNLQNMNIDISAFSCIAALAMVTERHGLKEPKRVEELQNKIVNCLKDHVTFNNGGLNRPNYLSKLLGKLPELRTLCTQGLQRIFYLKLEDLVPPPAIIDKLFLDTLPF
Procedure, shortened: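 Chimeric NR-Gal4 proteins were expressed in human HepG2 cells bearing GAL4-UAS reporter units, and induced reporter mRNA was quantified 24 h post-dosing by RT-PCR and capillary electrophoresis.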

[6] = target: Transcriptional activator Myb (Homo sapiens) (UniProt P10242); test: ATG_Myb_CIS: Attagene CIS-FACTORIAL HepG2 Assay for human Myeloblastosis (Myb) Proto-Oncogene Transcription Factor (AID 2282986; active means hit-call score of the fitted dose curve at least 0.9, where 1 is the maximum; inactive means score below 0.9); settings: HepG2 Attagene CIS-FACTORIAL Myb reporter transcription; actives raise or lower the signal
Sequence of Transcriptional activator Myb (Homo sapiens) (P10242 whole entry, looked up): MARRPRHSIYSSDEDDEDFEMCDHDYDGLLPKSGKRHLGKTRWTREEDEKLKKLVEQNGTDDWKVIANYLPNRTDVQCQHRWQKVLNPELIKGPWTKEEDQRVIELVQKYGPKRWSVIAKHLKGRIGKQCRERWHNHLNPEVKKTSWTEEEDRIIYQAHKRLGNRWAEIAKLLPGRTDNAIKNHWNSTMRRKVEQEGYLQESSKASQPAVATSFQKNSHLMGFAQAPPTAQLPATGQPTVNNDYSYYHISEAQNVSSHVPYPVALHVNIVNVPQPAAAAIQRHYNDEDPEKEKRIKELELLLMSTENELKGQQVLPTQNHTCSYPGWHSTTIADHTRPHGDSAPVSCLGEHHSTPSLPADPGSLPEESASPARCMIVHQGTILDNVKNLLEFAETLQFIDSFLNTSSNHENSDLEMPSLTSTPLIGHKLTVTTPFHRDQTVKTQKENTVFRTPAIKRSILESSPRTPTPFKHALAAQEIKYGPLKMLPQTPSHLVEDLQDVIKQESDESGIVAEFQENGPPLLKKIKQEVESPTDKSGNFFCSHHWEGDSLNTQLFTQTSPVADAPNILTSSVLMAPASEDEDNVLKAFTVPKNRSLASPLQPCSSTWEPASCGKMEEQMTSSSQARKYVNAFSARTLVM
Procedure, shortened: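 Fluorescence signals from capillary electrophoresis of RT-PCR-amplified reporter cDNA give the read-out. Cells: HepG2 transfected with multiple cis-regulated reporter units. Exposure lasts 24 hours; DMSO defines baseline for gain or loss of signal.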

[7] = target: Nuclear respiratory factor 1 (Homo sapiens) (UniProt Q16656); test: ATG_NRF1_CIS: Attagene CIS-FACTORIAL HepG2 Assay for human Nuclear Respiratory Factor 1 (NRF1) Orphan Gene (AID 2282987; active means hit-call score of the fitted dose curve at least 0.9, where 1 is the maximum; inactive means score below 0.9); settings: HepG2 NRF1 cis-element reporter, Attagene multiplex; actives raise or lower the signal
Sequence of Nuclear respiratory factor 1 (Homo sapiens) (Q16656 whole entry, looked up): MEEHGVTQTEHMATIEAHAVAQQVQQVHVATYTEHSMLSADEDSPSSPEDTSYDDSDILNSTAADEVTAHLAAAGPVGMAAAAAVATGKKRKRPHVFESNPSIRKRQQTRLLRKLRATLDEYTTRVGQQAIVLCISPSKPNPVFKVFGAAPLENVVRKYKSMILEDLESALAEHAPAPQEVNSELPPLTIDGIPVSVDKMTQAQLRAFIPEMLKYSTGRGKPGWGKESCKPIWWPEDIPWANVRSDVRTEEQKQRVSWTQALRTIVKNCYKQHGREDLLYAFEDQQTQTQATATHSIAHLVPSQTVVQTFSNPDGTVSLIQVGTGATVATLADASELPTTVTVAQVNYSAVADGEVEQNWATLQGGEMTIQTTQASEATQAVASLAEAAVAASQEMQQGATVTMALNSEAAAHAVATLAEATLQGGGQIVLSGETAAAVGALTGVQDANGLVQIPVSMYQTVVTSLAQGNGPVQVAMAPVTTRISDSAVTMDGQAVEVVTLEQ
Procedure, shortened: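 Transcriptional reporter readout, one component of a 52-endpoint multiplexed HepG2 panel. Exposure 24 h; mRNA detected via RT-PCR and fluorescent capillary electrophoresis; fitting in both directions against DMSO.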

[8] = ATG_NFI_CIS: Attagene CIS-FACTORIAL HepG2 Assay for human Nuclear Factor I (NFI) (AID 2282989; active means hit-call score of the fitted dose curve at least 0.9, where 1 is the maximum; inactive means score below 0.9); settings: HepG2 cis-regulatory reporter, NFI response element transcription; actives raise or lower the signal
Procedure, shortened: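 Reporter transcripts were measured by RT-PCR with fluorescent primer extension and capillary electrophoresis 24 h post-treatment. HepG2 cells carried transiently transfected cis-regulated reporter constructs reporting endogenous factor activity; gain or loss fitted against DMSO baseline.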

[9] = target: Myc proto-oncogene protein (Homo sapiens) (UniProt P01106); test: ATG_Myc_CIS: Attagene CIS-FACTORIAL HepG2 Assay for human Myelocytomatosis (Myc) Proto-Oncogene Transcription Factor (AID 2282990; active means hit-call score of the fitted dose curve at least 0.9, where 1 is the maximum; inactive means score below 0.9); settings: HepG2, Attagene cis-reporter transcription factor activity; actives raise or lower the signal
Sequence of Myc proto-oncogene protein (Homo sapiens) (P01106 whole entry, looked up): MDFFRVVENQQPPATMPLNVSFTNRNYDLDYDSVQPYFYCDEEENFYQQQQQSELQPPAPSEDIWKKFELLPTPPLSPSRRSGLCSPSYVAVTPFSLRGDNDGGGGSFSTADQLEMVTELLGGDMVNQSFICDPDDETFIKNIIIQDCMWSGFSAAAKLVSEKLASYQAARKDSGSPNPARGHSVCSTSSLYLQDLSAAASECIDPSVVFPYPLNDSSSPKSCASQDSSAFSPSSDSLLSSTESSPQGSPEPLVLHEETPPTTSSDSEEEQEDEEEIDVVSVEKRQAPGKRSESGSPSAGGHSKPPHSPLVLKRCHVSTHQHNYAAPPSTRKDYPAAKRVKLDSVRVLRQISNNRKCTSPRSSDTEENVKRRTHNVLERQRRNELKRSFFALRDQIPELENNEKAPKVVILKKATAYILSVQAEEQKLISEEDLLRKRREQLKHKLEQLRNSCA
Procedure, shortened: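 HepG2 cells transiently transfected with multiple cis-promoter-driven reporter transcription units, so endogenous TF activity is read. After 24 h compound exposure, reporter mRNA was quantified by RT-PCR, 6-FAM labelling, HpaI digestion and capillary electrophoresis; bidirectional fit versus DMSO.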

Measured: AC50

CCOC=C(C(=O)OCC)C(=O)OCC
inactive: all assays above

O=C(F)C(F)(F)C(F)(F)C(F)(F)C(F)F
inactive: all assays above

C[N+](C)(CCCNS(=O)(=O)CCC(F)(F)C(F)(F)C(F)(F)C(F)(F)C(F)(F)C(F)(F)F)CC(=O)[O-]
inactive: all assays above

COc1ccccc1NC(=O)c1cc2ccccc2cc1O
active: [6] 121 µM | [8] 30.4 µM | [9] 100 µM
not listed: [5]
inactive: all other assays above

CCCCCCCCCCCC[N+](C)(C)Cc1ccccc1
active: [6] 11.1 µM
inactive: [1] | [2] | [3] | [4] | [5] | [6] | [7] | [8] | [9]

CCOC(=O)CN[C@@H](C(=O)N1CC[C@H]1C(=O)NCc1ccc(/C(N)=N/O)cc1)C1CCCCC1
active: [5] 3.99 µM
not listed: [8]
inactive: all other assays above

CCCCCCc1ccc(N)cc1
not listed: [5]
inactive: all other assays above

CCCC=O
not listed: [4]
inactive: all other assays above

O=P(O)(O)CCC(F)(F)C(F)(F)C(F)(F)C(F)(F)C(F)(F)C(F)(F)C(F)(F)C(F)(F)F
not listed: [8]
inactive: all other assays above

CC(=O)Nc1ccc(S(N)(=O)=O)cc1
not listed: [5] | [8]
inactive: all other assays above

Cc1cc(C(=C2C=CC(=Nc3ccc(S(=O)(=O)O)cc3)C=C2)c2ccc(Nc3ccc(S(=O)(=O)O)cc3)cc2)cc(S(=O)(=O)O)c1N
not listed: [5]
inactive: all other assays above

O=C(Nc1ccc(Cl)c(Cl)c1)c1cc(Cl)cc(Cl)c1O
inactive: all assays above

Cc1ccc2ccc3ccc(C)cc3c2c1
not listed: [4]
inactive: all other assays above

CC(C)(C)c1ccc(O)c(O)c1
not listed: [8]
inactive: all other assays above

O=C1OC2(c3ccccc31)c1cc(I)c(O)c(I)c1Oc1c2cc(I)c(O)c1I
active: [5] 25.4 µM
inactive: [1] | [2] | [3] | [4] | [5] | [6] | [7] | [8] | [9]

O=S(=O)(O)c1ccccc1
not listed: [5]
inactive: all other assays above

Oc1c(Cl)ccc(Cl)c1Cl
not listed: [5]
inactive: all other assays above

NC(=NCCCCCCN=C(N)/N=C(\N)Nc1ccc(Cl)cc1)/N=C(\N)Nc1ccc(Cl)cc1
inactive: [1] | [2] | [3] | [4] | [5] | [6] | [7] | [8] | [9]
active: [1] 24.1 µM | [2] 25.7 µM | [3] 23.3 µM | [6] 18.3 µM and 48.2 µM | [7] 7.2 µM and 38.6 µM | [9] 90.5 µM and 24.6 µM

CCCCCCCCCCCCCCCCCC[N+](C)(C)Cc1ccccc1
active: [2] 50 µM
not listed: [5] | [8]
inactive: all other assays above

CC1CNCC(C)O1 (stereo not drawn)
not listed: [5]
inactive: all other assays above

O=C1C=CC(=O)N1c1cccc(N2C(=O)C=CC2=O)c1
not listed: [5]
inactive: all other assays above

O=C(O)CCC(F)(F)C(F)(F)C(F)(F)C(F)(F)C(F)(F)F
inactive: all assays above

O=C1c2ccccc2C(=O)c2c(O)c(O)cc(O)c21
not listed: [5] | [8]
inactive: all other assays above
